This passage reports Potency and outcome results from PubChem BioAssay (NCATS).

SMILES strings stand for the structures. Inconclusive results are not listed. Calls of active or inactive are those of the source. Calls follow the shape of the dose curve; as a rule, active = well fitted curve in the direction sought with a large enough effect; inconclusive = small, poorly fitted or top-dose-only effect, or another doubt; inactive = no such curve, though single readings can be large; an effect the other way counts as inactive or inconclusive.

The nature of experiment [1]: Cell Viability - LYMP1-003 - Assay at 40 hr (AID 964). Also: nearly all actives have a fitted effect of over 60% in size. Also: potency is read from the fitted curve at half-maximal effect. The essentials:
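LYMP1-003 human lymphoblastoid cells, 2500/well, preincubated 5 h at 37 C, then treated with compound for 40 h at 37 C. Intracellular ATP read by CellTiter-Glo luminescence after 30 min at room temperature; AC50 from Hill-equation fits.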

A short description of experiment [2]: Cell Viability - LYMP2-003 (AID 965).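 Also: cells exposed to compounds for 24 h before reading; nearly all actives have a fitted effect of over 50% in size.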 Also: potency is read from the fitted curve at half-maximal effect. In outline:
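Human lymphoblastoid LYMP2-003 cells, 2500/well, exposed to compounds for 24 h at 37 C in complete medium. Viability read as intracellular ATP by CellTiter-Glo luminescence; AC50 from Hill-equation fits of qHTS concentration-response data.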

Experiment [3] in a line: Cell Viability - LYMP2-004 (AID 966). Also: nearly all actives have a fitted effect of over 65% in size. Also: potency is read from the fitted curve at half-maximal effect. The essentials: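 Lymphoblastoid LYMP2-004 cells, 2500 per well, were preincubated for 5 hr and then treated with compound for 24 h at 37 C in complete medium. Viability was read as cellular ATP by CellTiter-Glo luminescence, and AC50 values were taken from Hill fits to concentration-response data.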
The nature of experiment [4]: Cell Viability - LYMP2-005 (AID 967). Also: series mostly up to about 92 µM. The essentials: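 Human lymphoblastoid LYMP2-005 cells, 2,500 per well in complete medium, rested 5 h at 37C then compound-treated 24 h at 37C. Intracellular ATP read by CellTiter-Glo luminescence after 30 min at room temperature; AC50 from Hill-equation fits of concentration-response data.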
Experiment [5] can be described thus: Cell Viability - LYMP2-009 (AID 968). Also: nearly all actives have a fitted effect of over 55% in size. Also: potency is read from the fitted curve at half-maximal effect.
A short description of experiment [6]: Cell Viability - LYMP2-011 (AID 969). Also: nearly all actives have a fitted effect of over 60% in size. Also: potency is read from the fitted curve at half-maximal effect. In outline:
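2500 cells/well in complete medium, compound-treated 24 h at 37 C. Viability read as intracellular ATP by CellTiter-Glo luminescence after 30 min at room temperature. AC50 from Hill fits of qHTS concentration-response data.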

Experiment [7] in a line: Cell Viability - LYMP2-013 (AID 970). Also: nearly all actives have a fitted effect of over 55% in size. Also: potency is read from the fitted curve at half-maximal effect. In outline: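 Human lymphoblastoid LYMP2-013 cells, 2500/well, treated 24 h at 37 C in complete medium; viability as intracellular ATP by CellTiter-Glo luminescence after 30 min. AC50 from Hill fits of qHTS concentration-response.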
Experiment [8] in a line: Cell Viability - LYMP2-017 (AID 972). Also: nearly all actives have a fitted effect of over 55% in size. Also: potency is read from the fitted curve at half-maximal effect. The essentials:
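LYMP2-017 human lymphoblastoid cells (2500/well) settled 5 hr at 37 C, then exposed to compound 24 hr at 37 C in complete medium. Viability taken as intracellular ATP by CellTiter-Glo luminescence after 30 min at RT; AC50 from Hill fits.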

Experiment [9] can be described thus: Cell Viability - LYMP2-019 (AID 973). Also: nearly all actives have a fitted effect of over 55% in size. Also: potency is read from the fitted curve at half-maximal effect. The essentials: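 Human lymphoblastoid LYMP2-019 cells (2500/well) preincubated 5 h at 37 C, then treated 24 h at 37 C in complete medium. Viability by CellTiter-Glo ATP luminescence after 30 min at room temperature; AC50 from Hill fits.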
Experiment [10] can be described thus: Cell Viability - LYMP2-021 (AID 974). Also: potency is read from the fitted curve at half-maximal effect. In outline: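 Human lymphoblastoid LYMP2-021 cells, 2500/well in complete medium, treated 24 hours at 37 C. Intracellular ATP by CellTiter-Glo luminescence (30 min, RT); AC50 from Hill fits of concentration-response.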

Regarding `CCOP(=O)(NC(C)C)Oc1ccc(SC)c(C)c1` (stereo unspecified), the Potency entry in [1], in experiment [2], in experiment [3], in experiment [5], in [6] and in [7] was “inactive” each time. Besides, the Potency entry in [8], in experiment [9] and in experiment [10] was “inactive” in each case. Besides, the call in experiment [4] was inactive.

As for `O=[N+]([O-])c1c(Cl)c(Cl)cc(Cl)c1Cl`, the Potency result in experiment [1], in [2], in experiment [3], in [5], in [6] and in experiment [7] was “inactive” each time. Further, the Potency result in experiment [8], in [9] and in experiment [10] was “inactive” throughout. Besides, the molecule was called inactive in experiment [4].

Consider `c1cc2ccc3cccc4ccc(c1)c2c34`, for which the Potency entry in experiment [1], in [2], in experiment [3], in [5], in experiment [6] and in experiment [7] was “inactive” each time. Further, the Potency result in [8], in [9] and in experiment [10] was “inactive” throughout. Moreover, in experiment [4], the result was inactive.

Turning to `OCCCBr`, the Potency entry in experiment [1], in experiment [2], in experiment [3], in [5], in experiment [6] and in [7] was “inactive” throughout. The Potency result in experiment [8], in experiment [9] and in [10] was “inactive” in each case. The molecule was called inactive in [4].

For `CN(C)[C@@H]1C(=O)C(C(N)=O)=C(O)[C@@]2(O)C(=O)C3=C(O)c4c(O)cccc4[C@@](C)(O)[C@H]3[C@H](O)[C@@H]12`, the Potency entry in experiment [1], in experiment [2], in experiment [3], in experiment [5], in [6] and in experiment [7] was “inactive” in each case. Moreover, the Potency result in experiment [8], in [9] and in experiment [10] was “inactive” throughout. Also, the outcome in experiment [4] was inactive.

In the case of `Nc1ccc([N+](=O)[O-])cc1`, the Potency result in experiment [1], in experiment [2], in experiment [3], in [5], in experiment [6] and in [7] was “inactive” each time. The Potency entry in experiment [8], in [9] and in experiment [10] was “inactive” in each case.

Take `COC(C)(C)CCCC(C)C/C=C/C(C)=C/C(=O)OC(C)C` (stereo unspecified): the Potency entry in [1], in experiment [2], in experiment [3], in [5], in experiment [6] and in experiment [7] was “inactive” throughout. Moreover, the Potency entry in experiment [8], in [9] and in experiment [10] was “inactive” each time. Further, the call in [4] was inactive.

On to `O=C(O)COc1ccccc1`, for which the Potency entry in experiment [1], in experiment [2], in [3], in experiment [5], in experiment [6] and in experiment [7] was “inactive” in each case. Also, the Potency entry in experiment [8], in experiment [9] and in experiment [10] was “inactive” in each case. Further, in experiment [4], the outcome was inactive.

In the case of `CCOCCOC(C)=O`, the Potency entry in [1], in experiment [2], in [3], in [5], in experiment [6] and in experiment [7] was “inactive” each time. Besides, the Potency result in [8], in [9] and in experiment [10] was “inactive” in each case. For the same molecule, in [4], the result was inactive.

Regarding `Cc1cc(O)ccc1Cl`, the Potency entry in experiment [1], in [2], in [3], in [5], in experiment [6] and in experiment [7] was “inactive” each time. The Potency entry in [8], in [9] and in [10] was “inactive” each time. The outcome in experiment [4] was inactive.

Turning to `CC(=O)[O][Hg][c]1ccccc1`, the Potency was 1580 nM (active) in experiment [1]; 1580 nM (active) in experiment [2]; 1000 nM (active) in [3]; 501 nM (active) in experiment [5]; 1000 nM (active) in experiment [6]; 631 nM (active) in [7]. In addition, the Potency in [8] is 631 nM (active); in experiment [9] it was 794 nM (active); in experiment [10], 794 nM (active).

Consider `Nc1ccc(Sc2ccc(N)cc2)cc1`, for which the Potency result in experiment [1], in experiment [2], in [3], in experiment [5], in experiment [6] and in [7] was “inactive” throughout. Moreover, the Potency entry in experiment [8], in experiment [9] and in experiment [10] was “inactive” in each case. The call in [4] was inactive.

Take `C=CC(=O)NCNC(=O)C=C`: the Potency result in experiment [1], in experiment [2], in experiment [3], in experiment [5], in experiment [6] and in experiment [7] was “inactive” each time. Also, the Potency entry in experiment [8], in experiment [9] and in [10] was “inactive” each time. Further, the outcome in [4] was inactive.

With `COc1ccc(C(c2ccc(OC)cc2)C(Cl)(Cl)Cl)cc1`, the Potency entry in experiment [1], in experiment [2], in experiment [3], in experiment [5], in experiment [6] and in experiment [7] was “inactive” in each case. Further, the Potency entry in experiment [8], in [9] and in [10] was “inactive” throughout. Besides, the outcome in [4] was inactive.

In the case of `O=C(O)C(Cl)Cl`, the Potency entry in [1], in experiment [2], in experiment [3], in [5], in [6] and in experiment [7] was “inactive” each time. Also, the Potency result in experiment [8], in [9] and in [10] was “inactive” each time. The outcome in experiment [4] was inactive.

Regarding `O=[N+]([O-])c1c2ccccc2cc2ccccc12`, the Potency entry in experiment [1], in experiment [2], in [3], in [5], in experiment [6] and in [7] was “inactive” each time. The Potency result in [8], in experiment [9] and in [10] was “inactive” each time. The call in experiment [4] was inactive.

As to `CCCCOC(=O)c1ccccc1C(=O)OCc1ccccc1`, the Potency entry in experiment [1], in [2], in experiment [3], in [5], in [6] and in experiment [7] was “inactive” each time. Also, the Potency result in experiment [8], in [9] and in [10] was “inactive” each time. Moreover, the call in experiment [4] was inactive.

With `Nc1ccc(Cl)cc1`, the Potency entry in experiment [1], in experiment [2], in experiment [3], in experiment [5], in [6] and in experiment [7] was “inactive” throughout. For the same molecule, the Potency entry in experiment [8], in experiment [9] and in experiment [10] was “inactive” each time. For the same molecule, in [4], the result was inactive.

On to `C1CCC(NC2CCCCC2)CC1`, for which the Potency result in [1], in experiment [2], in [3], in [5], in [6] and in experiment [7] was “inactive” each time. Besides, the Potency entry in experiment [8], in experiment [9] and in experiment [10] was “inactive” throughout. The call in experiment [4] was inactive.

Regarding `CCCCC(CC)COC(=O)c1ccccc1C(=O)OCC(CC)CCCC` (stereo unspecified), the Potency result in [1], in [2], in experiment [3], in experiment [5], in experiment [6] and in experiment [7] was “inactive” throughout. The Potency entry in [8], in [9] and in experiment [10] was “inactive” throughout. The molecule was classed as inactive in experiment [4].

As for `O=[N+]([O-])c1cc([N+](=O)[O-])c2ccccc2c1`, the Potency entry in experiment [1], in experiment [2], in experiment [3], in [5], in experiment [6] and in [7] was “inactive” in each case. Besides, the Potency result in [8], in experiment [9] and in experiment [10] was “inactive” each time. For the same molecule, in experiment [4], the result was inactive.

On to `CCCCCCCCc1ccc(O)cc1`, for which the Potency result in experiment [2], in [3], in experiment [5], in [6], in [7] and in experiment [8] was “inactive” each time. Moreover, the Potency result in [9] and in experiment [10] was “inactive” each time. Moreover, the outcome in [4] was inactive.

`Nc1ccc(Cl)cc1N`: the Potency result in [1], in experiment [2], in [5], in experiment [6], in [7] and in experiment [8] was “inactive” in each case. Also, the Potency entry in experiment [9] and in [10] was “inactive” in each case. Further, the call in experiment [4] was inactive.

Regarding `CC(C)(O)C(=O)Nc1ccc([N+](=O)[O-])c(C(F)(F)F)c1`, the Potency result in experiment [1], in [2], in [3], in experiment [5], in experiment [6] and in experiment [7] was “inactive” throughout. For the same molecule, the Potency result in experiment [8], in experiment [9] and in [10] was “inactive” in each case. Besides, the molecule was classed as inactive in experiment [4].

On to `CN(C)NC(=O)CCC(=O)O`, for which the Potency result in [1], in [2], in experiment [3], in experiment [5], in [6] and in experiment [7] was “inactive” in each case. Moreover, the Potency entry in experiment [8], in experiment [9] and in [10] was “inactive” each time. In addition, the outcome in [4] was inactive.

`O=S(=O)(c1ccc(Cl)cc1)c1ccc(Cl)cc1`: the Potency result in [1], in experiment [2], in [3], in experiment [5], in [6] and in experiment [7] was “inactive” throughout. Also, the Potency entry in [8], in experiment [9] and in experiment [10] was “inactive” in each case. Further, the outcome in experiment [4] was inactive.
